Active and inactive are the calls of the source. The calls were made as follows: active = hit-call score of the fitted dose curve at least 0.9, where 1 is the maximum; inactive = score below 0.9.

Read-out in the test: Insulin Like Growth Factor 1 (IGF1), IGF1 (gene 3479)
Kind of test: LTEA_HepaRG_IGF1: Life Technologies and Expression Analysis (LTEA) Assay for Insulin Like Growth Factor 1 (IGF1) using HepaRG (AID 2283506). To be noted: mRNA level, 48 h; actives raise or lower the signal. Summed up:
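Using human HepaRG liver cells, IGF1 transcript induction or suppression is measured 48 h after dosing across eight concentrations capped at 100 uM. Values derive from bidirectional concentration-response fitting with DMSO as baseline.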
In the case of `Cn1cnc([N+](=O)[O-])c1Sc1ncnc2nc[nH]c12`, the molecule was called inactive.

`COc1ccc2sc(C(=O)Nc3nnn[nH]3)c(OC(C)C)c2c1`: the molecule was classed as inactive.

As for `CN(C)c1ccc(Cc2ccc(N(C)C)cc2)cc1`, the AC50 – broadly, the midpoint of the concentration-response curve, whichever way the signal moves – was 79.2 µM (active).

For `Nc1nc2ncc(CNc3ccc(C(=O)N[C@@H](CCC(=O)O)C(=O)O)cc3)nc2c(=O)[nH]1`, the molecule was called inactive.

Turning to `CC(C)=CCC/C(C)=C\CO`, the molecule was called inactive.

As to `CCOCCOCCOCCO`, the outcome was inactive.

For `CC/C(=C\C(=N/O)C(N)=O)C(C)[N+](=O)[O-]` (stereo not given), the molecule was classed as inactive.

Take `CCOC(=O)COc1ccc2c(c1)CC(NCC(O)c1cccc(Cl)c1)CC2` (stereo not given): the outcome was inactive.

For the molecule `CC(C)=CCC/C(C)=C/CO`, the outcome was inactive.

As to `CC(C)(O)c1coc(S(=O)(=O)NC(=O)Nc2c3c(cc4c2CCC4)CCC3)c1`, the outcome was inactive.

As to `CC1=CC(=O)CC(C)(C)C1`, the molecule was classed as inactive.

As to `CCCCCCc1ccc(O)cc1O`, the result was inactive.

For the molecule `CC(C)CCO`, the call was inactive.

Turning to `CC[C@H](C)C(=O)O[C@H]1C[C@@H](C)C=C2C=C[C@H](C)[C@H](CC[C@@H]3C[C@@H](O)CC(=O)O3)[C@H]21`, the molecule was classed as inactive.

For `CC1(C)C(=O)N(Br)C(=O)N1Br`, the molecule was called inactive.

With `CCCN(C1CCN(C(=O)C2CCNCC2)CC1)[C@@H]1CCc2ccc(OC)cc2C1`, the AC50 is 50 µM (active).

`CCOc1cccc(-n2cc(C(=O)N3CCN(c4cc(C(=O)O)c5ccccc5c4)CC3)nc2-c2ccc(C)cc2)c1`: the AC50 was 26.6 µM (active).

As to `Cc1ccc(O)cc1`, the call was inactive.

As to `CC[C@H]1OC(=O)[C@H](C)[C@@H](O[C@H]2C[C@@](C)(OC)[C@@H](O)[C@H](C)O2)[C@H](C)[C@@H](O[C@@H]2O[C@H](C)C[C@H](N(C)C)[C@H]2O)[C@](C)(O)C[C@@H](C)C(=O)[C@H](C)[C@@H](O)[C@]1(C)O`, the molecule was called inactive.

Consider `Fc1ccccc1[C@@H](F)COC1CCC(Nc2ncnc3[nH]ncc23)CC1` (stereo not given in full), for which the AC50 was 50 µM (active).

Take `NC(=O)NO`: the AC50 was 14.3 µM (active).

Take `C1=CCCC=CCCC=CCC1`: the outcome was inactive.

Regarding `CC(O)CN(CCN(CC(C)O)CC(C)O)CC(C)O` (stereo not given), the result was inactive.

As for `Cn1c(=O)cc(Oc2ccc(F)cc2F)c2cnc(NCC(C)(C)O)nc21`, the AC50 is 12.6 µM (active).

On to `CCCC(=O)OCC`, for which the molecule was called inactive.

`C=CC(=C)CCC=C(C)C`: the molecule was called inactive.

For the molecule `O=C1CCC(N2C(=O)c3ccccc3C2=O)C(=O)N1` (stereo not given), the call was inactive.

Turning to `O=C(O)c1cc(N=Nc2ccc(S(=O)(=O)Nc3ccccn3)cc2)ccc1O`, the molecule was classed as inactive.

In the case of `CCCCCCCCCCCCCCCO`, the call was inactive.

In the case of `CC(=O)c1ccc2c(c1)[C@H](NC(=O)c1ccc(F)cc1)[C@@H](O)C(C)(C)O2`, the outcome was inactive.

(Values after PubChem BioAssay (EPA / NIEHS).)
